# Assay outcomes as filed in PubChem BioAssay.
# In the library only some 5.4% were active in any assay of this set; here they are far more common.
# APOBEC3A inh – human APOBEC3A DNA deaminase inhibition. P31941. recombinant A3A, FAM/TAMRA ssDNA deamination fluorescence. inhibition, % at 20 µM. actives 0.41% (n = 330,000);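 active means at least 40% inhibition at 20 µM here, with at most 30% in a related deaminase screen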
# Target sequence (P31941 whole entry, looked up): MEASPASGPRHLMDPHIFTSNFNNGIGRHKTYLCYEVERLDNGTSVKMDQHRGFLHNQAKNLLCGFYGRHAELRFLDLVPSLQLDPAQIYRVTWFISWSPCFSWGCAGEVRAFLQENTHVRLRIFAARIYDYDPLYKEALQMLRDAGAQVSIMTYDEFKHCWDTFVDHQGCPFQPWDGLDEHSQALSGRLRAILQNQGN
# rCAG binder – binds r(CAG) RNA repeats | r(CAG) RNA repeat, TO-PRO-1 dye displacement fluorescence | inhibition, % at 3 µM | actives 1.3% (n = 370,000) | AID 651821;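 active means inhibition above the plate cutoff, the mean of all test compounds on that plate plus 3 SD, cut at about 35% in these data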;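 further: higher means more dye released from RNA so lower well fluorescence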
# ALR H2O2 inh – blocks human ALR sulfhydryl oxidase activity. AID 485317. inhibition, % (test concentration not listed). P55789. actives 3.8% (n = 290,000). purified ALR, DTT oxidation, H2O2 HRP-luminol luminescence;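 active means mean replicate inhibition above about 79%, with every replicate also reaching it, limit read from the data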
# aDG glyco act – increases alpha dystroglycan glycosylation | Pro5-aDG cells, alpha-DG glycosylation AlphaScreen (IIH6); 0% Pro5, 100% B10-LARGE cell signal | actives 0.22% (n = 360,000) | activation, % at 10 µM;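 active means activation of at least 8% versus controls, or a plate z-score of at least 8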;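 further: Pro5 are CHO cells carrying HIG-tagged alpha-DG that lacks glycosylation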
# A3G deaminase – inhibitors of human APOBEC3G DNA deaminase; inhibition, % at 20 µM; AID 493012; actives 0.28% (n = 330,000); recombinant A3G, ssDNA deamination FAM/TAMRA fluorescence;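 active means inhibition of at least 40% at 20 µM, with no more than 30% in the related APOBEC3A deaminase screen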
# Target sequence (Q9HC16 whole entry, looked up): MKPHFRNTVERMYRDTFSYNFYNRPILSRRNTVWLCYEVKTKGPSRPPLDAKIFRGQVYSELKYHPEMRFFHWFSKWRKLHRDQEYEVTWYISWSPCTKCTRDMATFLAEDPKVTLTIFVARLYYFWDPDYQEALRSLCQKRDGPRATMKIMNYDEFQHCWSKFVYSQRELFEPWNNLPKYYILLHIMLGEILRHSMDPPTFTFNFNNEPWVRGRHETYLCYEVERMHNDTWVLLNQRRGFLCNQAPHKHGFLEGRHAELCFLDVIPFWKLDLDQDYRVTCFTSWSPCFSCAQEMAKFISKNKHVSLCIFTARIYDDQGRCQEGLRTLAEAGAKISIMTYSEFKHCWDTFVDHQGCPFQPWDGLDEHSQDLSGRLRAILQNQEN
# PHOSPHO1 block – PHOSPHO1 (human) inhibition; AID 1565; inhibition, % at 13.3 µM; Q8TCT1; recombinant PHOSPHO1, absorbance phosphatase assay; actives 1.1% (n = 290,000); in the data active means inhibition above about 60%
# Hits are given with their value; . = inactive; / = no result shown.
SMILES,APOBEC3A inh,rCAG binder,ALR H2O2 inh,aDG glyco act,A3G deaminase,PHOSPHO1 block
CCN(CC)c1ccc(C2CC(=O)NC3=C2C(=O)CC(C)(C)C3)cc1 (configuration not stated),.,.,95,.,.,.
COc1ccc(-n2cc(COC(=O)NCCc3ccccc3)nn2)cc1,/,.,/,/,/,/
CCN(C(=O)COC(=O)CCC(=O)c1ccc(Cl)cc1)c1c(N)n(Cc2ccccc2)c(=O)[nH]c1=O,/,.,/,.,/,/
Clc1ccc(N=c2ssnc2Cl)nc1,.,.,.,.,.,92
CCC1C(=O)N=C(SCC(=O)Nc2cccc3ccccc23)NC1=O (configuration not stated),.,.,99,.,.,.
CC(C)(C)OC(=O)NCCCCCc1cn([C@@H](CO)C(=O)NCCCCCCCCCCC(=O)N2CCN(C(=O)OC(C)(C)C)CC2)nn1,.,.,.,5.8,.,/
Cc1ccccc1CS(=O)(=O)Cc1ccc(C(=O)Nc2cccc(C)c2C)o1,/,.,/,/,/,/
CCC1C(=O)N=C(SCC(=O)Nc2nc3ccccc3s2)NC1=O (configuration not stated),.,.,99,.,.,.
O=C(CC1SC(=O)N(c2ccccc2)C1=O)Nc1ccccc1 (configuration not stated),.,.,98,.,.,.
Cc1cccc(Nc2n[nH]c(=S)s2)c1C,.,.,99,.,.,100
CCN1C(=NCc2ccco2)N[C@@H](c2cccc(C(F)(F)F)c2)C(C(=O)OC)=C1C,.,.,.,.,.,/
CC1CCC(NC(=O)Nc2cccs2)CC1 (configuration not stated),.,.,98,.,.,.
CC(=O)Nc1ccccc1-c1ccc(C)o1,.,.,.,.,.,.
CCC(C)N(C(=O)CN1C(=O)C2CCCCN2C(=O)c2ccccc21)C(C)CC (configuration not stated),/,.,/,/,/,/
COc1ccc(NC2=C(C(C)=O)C(c3ccc(N(C)C)cc3)C(C(C)=O)C(C)(O)C2)cc1 (configuration not stated),.,.,91,.,.,.
Cc1ccc(-c2nc3ncccn3c2NC2CCCCC2)o1,.,.,98.7,.,.,.
Nc1cc(=O)nc(SCC(=O)Nc2cccc3ccccc23)n1CCc1ccccc1,.,.,98,.,.,.
O=C(C(=O)N1CCN(C(=O)C2CCC2)CC1)c1cccc(C(F)(F)F)c1,/,.,/,/,/,/
CCN(CCNC(=O)C1CCN(S(=O)(=O)CC)CC1)c1ccccc1,.,.,99,.,.,.
CC1CCCN(C(=O)C2CCN(c3nc(-c4ccccc4)nc4c3CCC4)CC2)C1 (configuration not stated),.,.,.,.,.,65.8
COc1ccc(NC(=O)COC(=O)c2c(C)noc2C)cc1Cl,/,.,/,.,/,/
CCN(CCNC(=O)Cn1cc2c(n1)CCCC2)c1ccccc1,.,.,99,.,.,.
Cc1ccc(NC(=S)N(CCN2CCCCC2)Cc2ccco2)cc1,.,.,.,.,.,.
COc1ccc(S(=O)(=O)Cc2ccc(C(=O)N3CCN(c4cccc(C)c4)C(C)C3)o2)cc1 (configuration not stated),.,.,94,.,.,.
O=C(CSc1c[nH]c2ccccc12)NC1CCCC1,.,.,.,.,.,.
SMILES,APOBEC3A inh,rCAG binder,ALR H2O2 inh,aDG glyco act,A3G deaminase,PHOSPHO1 block
O=C(c1cc(COc2cccc3cnccc23)on1)N1CCCC(CCCO)C1 (configuration not stated),.,.,.,.,.,63
COc1cc(C2C(C#N)=C(N)Oc3c2oc(CO)cc3=O)ccc1OC(C)C (configuration not stated),.,.,85,.,.,.
COC(=O)c1cccc(N2C(=O)C[C@](Sc3ccc(OC)cc3)(C(=O)N3CCOCC3)[C@H]2c2ccc(OC)cc2)c1,/,.,/,/,/,/
O=C(N/N=C/c1coc2ccccc2c1=O)c1cc(O)cc(O)c1,.,.,/,.,.,.
Cc1ccc(Cl)cc1N1CCN(C(=O)c2noc(C)c2[N+](=O)[O-])CC1,.,.,.,.,.,.
Cc1[nH]c2ccccc2c1CCCO,/,.,99,/,/,.
O=C(Nc1c(C(=O)O)[nH]c2ccccc12)NC1CCCCC1,.,.,98,.,.,.
COC(=O)[C@]1(C)N[C@H](CN(C)C(=O)Nc2ccccc2)[C@@H]2C(=O)N(C)C(=O)[C@@H]21,.,.,/,.,.,/
Cc1ccccc1NC(=O)CSc1nc(O)cc(=O)n1C,.,.,98.8,.,.,.
CCOC(=O)c1ccc(NC(=O)COc2ccc(CNCCO)cc2OCC)cc1,.,.,/,.,.,.
CCn1c(SCC(=O)N/N=C/C(C)=C/c2ccco2)nnc1-c1ccccc1,.,.,.,.,.,69.6
CCOC(=O)C1(Cc2ccccc2)CCN(Cc2ccc(C)cc2)CC1,/,.,/,/,/,/
CCn1c2ccc(F)cc2c2nnc(NN)nc21,.,.,.,.,.,.
Cc1ccccc1N1CCN(C(=S)c2ccc([N+](=O)[O-])cc2)CC1,.,.,.,.,.,.
COC(=O)[C@@H](CC(C)C)CP(=O)(OC)[C@@H](C)NC(=O)OCc1ccccc1 (some centres not stated),/,.,/,/,/,/
CC(CN(C)C)CN1c2ccccc2Sc2ccccc21 (configuration not stated),.,.,99,.,.,/
CC(C)(C)C1CCc2c(sc(N)c2C(N)=O)C1 (configuration not stated),/,/,.,.,/,83
COc1cccc(CNC(=O)CCCN2C(=O)COc3ccc(C)cc32)c1OC,/,.,/,/,/,/
COc1ccc(N=c2scc(-c3ccc(S(=O)(=O)N4CCOCC4)cc3)n2CCCO)cc1,/,/,/,/,/,.
NS(=O)(=O)c1ccc(-c2ccc(/C=C3\C(=O)Nc4ccccc43)o2)cc1,.,/,.,/,.,.
Cc1cc(C)n2c(NC3CCCC3)c(-c3cc4ccccc4o3)nc2n1,/,.,/,.,/,/
COc1ccc(NC2CC(=O)N(c3cccc([N+](=O)[O-])c3)C2=O)cc1 (configuration not stated),.,.,89,.,.,.
CC(=O)c1ccccc1NC(=O)CSCc1nc2sc(C)c(C)c2c(=O)[nH]1,.,.,/,.,.,/
O=C(COC(=O)C1CCN(S(=O)(=O)c2ccc(Cl)c(C(F)(F)F)c2)CC1)NCC1CCCO1 (configuration not stated),/,.,/,.,/,/
Cc1[nH]c2ccccc2c1CC(=O)Nc1ccc(Nc2cccnc2)c(-c2ccc(-c3ccccc3)cc2F)c1,/,.,/,/,/,/
SMILES,APOBEC3A inh,rCAG binder,ALR H2O2 inh,aDG glyco act,A3G deaminase,PHOSPHO1 block
Fc1ccc2c(c1)C1OCCCC1C(c1ccccc1)N2 (configuration not stated),.,.,88.3,.,.,.
COC(=O)c1cc2c(c3c4cc(C)ccc4n(S(=O)(=O)c4ccc(C)cc4)c13)C(=O)N(Cc1ccc(N(C)C)cc1)C2,/,.,/,/,/,/
CC(C)Nc1ncnc2c1ncn2[C@H]1CN(Cc2ccccc2)C[C@@H](CO)O1,/,.,/,.,/,/
N#Cc1cccc(NC(=O)Cc2ccccc2)c1,.,.,.,.,.,62
CCOc1ccc2[nH]c(=S)[nH]c2c1,.,.,/,.,.,103
CCOC(=O)[C@]12CCCC=C1N(Cc1ccc(OC)cc1)C(=O)[C@@H]2CC(=O)N1CCCC1,/,.,/,/,/,/
O=C(CCS(=O)(=O)c1cccs1)N1CCCC1,.,.,.,.,.,64
